# Results filed as inconclusive are left out. Activity calls are given as the source filed them. Unless noted, no rule for the calls is given here.
# Legend:
# [1] = molecular target: ATP-dependent translocase ABCB1 (Homo sapiens) (UniProt P08183); assay: MDR1 (ABCB1) efflux transporter inhibition, cell-based (AID 377; in the data active = fluorescence slope change above about 50%); conditions: MDR1-expressing cells, fluorescent substrate accumulation slope; stronger effect = higher value; concentration not given here
# [2] = circadian clock period modulators, cell-based, LOPAC library, luminescence reporter (AID 2774); conditions: circadian reporter cells, at 7 µM, actives lie on both sides;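 also: values are relative to mean of DMSO wells on each plate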
# [3] = test system: Hepatitis C virus NS3 helicase; assay: HCV NS3 helicase inhibitors, primary screen, biochemical, fluorescence polarization, LOPAC1280 library (AID 687035; in the data active = inhibition above about 37%); conditions: Purified HCV NS3 helicase, Cy5-dT15 ssDNA binding fluorescence polarization; stronger effect = higher value; concentration not given here
# [4] = Cy5 fluorescence quenching or enhancement artefacts, artefact control for HCV NS3 helicase inhibitor project, biochemical, LOPAC1280 (AID 687037); conditions: Cy5-DNA-NS3h complex fluorescence interference counterscreen
# [5] = sensitizers of A549 cells to miR-34 induction, primary screen, imaging, A549 dox-inducible miR-34, nuclei and caspase counts (AID 1347080;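 active = compounds whose cell count with miR-34 switched on is under 0.7 times the count with it off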); conditions: A549 miR-34 inducible, Hoechst nuclei count, 48 h
# [6] = phospholipid biosynthesis inhibitors in animal cells, primary screen, cell-based, LOPAC library, screen 4 (AID 1347384); conditions: phospholipid biosynthesis inhibition screen, at 10 µM
# [7] = viability rescue of complex I mutant cybrids, primary screen, cell-based, galactose medium, ATP luminescence (AID 1645843;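 active = z-score of at least 1.8 in each of two replicates, scored against plate mean and spread of sample wells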;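 also: positive z means more ATP and so rescue of galactose-driven cybrid death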); conditions: complex I mutant cybrid cells, 72 h, stronger effect = higher value
# [8] = hESC survival regulators, cell-based (AID 493140); conditions: human embryonic stem cell survival screen; stronger effect = higher value;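 also: cells exposed to compounds for four days before counting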
# [9] = liver-stage malaria parasite growth inhibition, primary screen, cell-based, HepG2, luciferase luminescence, HepG2 viability (AID 624349; in the data active = parasite load remaining mostly below about 12%, no sharp cut-off; inactive = mostly above about 10%;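 also: 100% = mean of DMSO negative control wells on the same plate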); conditions: P. berghei liver stage in HepG2, luciferase luminescence, concentration not given here; parasite load remaining: stronger effect = lower value; viability: measured here: HepG2 viability without parasites
# [10] = stronger effect = lower value, cell number ratio, induced over uninduced
# [11] = measured here: relative caspase fold change +Dox/-Dox
# [12] = measured here: total cells with miR-34 induction, stronger effect = lower value
# [13] = measured here: total cells without miR-34 induction
# ATP-dependent translocase ABCB1 (Homo sapiens), sequence (P08183 whole entry, looked up): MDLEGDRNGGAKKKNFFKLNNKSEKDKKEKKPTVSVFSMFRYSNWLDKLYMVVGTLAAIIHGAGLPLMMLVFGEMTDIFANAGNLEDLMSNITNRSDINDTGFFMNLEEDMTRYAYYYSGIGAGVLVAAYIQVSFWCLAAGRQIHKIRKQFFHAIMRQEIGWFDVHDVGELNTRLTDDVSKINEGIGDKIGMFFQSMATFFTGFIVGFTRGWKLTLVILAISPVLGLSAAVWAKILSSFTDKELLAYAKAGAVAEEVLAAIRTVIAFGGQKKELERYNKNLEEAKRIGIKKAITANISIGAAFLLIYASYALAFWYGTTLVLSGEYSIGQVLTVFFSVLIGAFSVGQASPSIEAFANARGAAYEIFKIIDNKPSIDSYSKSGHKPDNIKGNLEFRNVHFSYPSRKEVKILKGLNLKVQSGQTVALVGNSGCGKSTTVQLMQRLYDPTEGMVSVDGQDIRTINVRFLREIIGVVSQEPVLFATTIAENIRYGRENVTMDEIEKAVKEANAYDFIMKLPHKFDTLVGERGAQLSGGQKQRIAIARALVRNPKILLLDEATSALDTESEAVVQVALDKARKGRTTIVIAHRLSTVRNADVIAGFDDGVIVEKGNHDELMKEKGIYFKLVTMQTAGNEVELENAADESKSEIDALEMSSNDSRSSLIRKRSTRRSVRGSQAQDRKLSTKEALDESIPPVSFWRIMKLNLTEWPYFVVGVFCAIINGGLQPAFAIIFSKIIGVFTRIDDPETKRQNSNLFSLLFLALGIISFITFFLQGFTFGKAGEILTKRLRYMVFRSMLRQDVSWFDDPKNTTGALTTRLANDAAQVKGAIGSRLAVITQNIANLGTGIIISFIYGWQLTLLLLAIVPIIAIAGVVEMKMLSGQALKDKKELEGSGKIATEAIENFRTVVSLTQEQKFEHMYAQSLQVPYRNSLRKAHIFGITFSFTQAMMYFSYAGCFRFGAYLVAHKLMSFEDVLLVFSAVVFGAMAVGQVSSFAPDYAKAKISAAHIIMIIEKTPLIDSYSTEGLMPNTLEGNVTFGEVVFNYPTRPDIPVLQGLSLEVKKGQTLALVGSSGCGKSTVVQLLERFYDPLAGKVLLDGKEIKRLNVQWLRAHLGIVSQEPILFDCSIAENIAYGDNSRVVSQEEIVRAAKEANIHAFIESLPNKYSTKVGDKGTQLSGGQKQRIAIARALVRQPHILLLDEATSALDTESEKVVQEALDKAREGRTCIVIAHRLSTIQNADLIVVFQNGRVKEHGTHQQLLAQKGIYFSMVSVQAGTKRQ
Compound,fluorescence slope change [1],period change [2],inhibition [3],fluorescence ratio (interference) [4],"fold change [5, 10]","fold change [5, 11]","cell count [5, 12]","cell count [5, 13]",outcome [6],z-score [7],survival [8],parasite load remaining [9],viability [9] [%]
NCC1OC(O[C@@H]2[C@H](O)C(OC3C(O)C(N)CC(N)C3OC3OC(CO)C(O)C(O)C3N)O[C@@H]2CO)C(N)C(O)C1O (stereo partly drawn),14.4% (inactive),0.005 h (inactive),0% (inactive),1 (inactive),0.998 (inactive),1.38,9490,9510,inactive,0.61 (inactive),–,–,–
CC(=O)/C(C)=N/O,–,0.15 h (inactive),–,–,0.97 (inactive),2.72,9060,9340,inactive,0.485 (inactive),–,–,–
CNC(=O)[C@H]1O[C@@H](n2cnc3c(NCc4ccc(N)cc4)ncnc32)C(O)[C@H]1O (stereo partly drawn),–,-0.095 h (inactive),-2% (inactive),1 (inactive),1 (inactive),1.7,9670,9680,inactive,0.09 (inactive),–,–,–
S=C(Nc1ccccc1)Nc1nccs1,65.3% (active),0.02 h (inactive),-3% (inactive),1 (inactive),1.08 (inactive),0.629,6230,5760,inactive,-1.19 (inactive),–,–,–
O=C(O)Cc1c[nH]c2ccc(O)cc12,–,-0.095 h (inactive),-2% (inactive),1 (inactive),1.08 (inactive),0.669,9930,9210,inactive,0.08 (inactive),–,–,–
CCCn1c(=O)c2[nH]c(-c3ccc(S(=O)(=O)O)cc3)nc2n(CCC)c1=O,–,-0.005 h (inactive),0% (inactive),1 (inactive),0.978 (inactive),2.81,10100,10400,inactive,0.43 (inactive),–,–,–
Brc1ccc([C@H]2CN3CCSC3=N2)cc1,–,-0.16 h (inactive),0% (inactive),0.9 (inactive),1.04 (inactive),1.3,9880,9490,inactive,0.145 (inactive),79.5 (inactive),–,–
COc1cc(OC)c(/C=C2/C(=O)Nc3ccccc32)c(OC)c1,–,-0.54 h (inactive),-1% (inactive),1 (inactive),1.2 (inactive),0.628,2100,1750,inactive,-1.29 (inactive),–,35.9% (inactive),78.8
CN1C2CC(OC(=O)[C@H](CO)c3ccccc3)CC1C1OC12 (stereo partly drawn),–,0.01 h (inactive),-4% (inactive),1 (inactive),0.96 (inactive),0.75,10100,10500,inactive,0.535 (inactive),4.58 (inactive),–,–
COc1ccc(/C=C/c2nc(NCCCN(C)C)c3ccccc3n2)cc1,–,–,–,–,1.02 (inactive),1.21,1330,1300,inactive,-1.21 (inactive),–,–,–
Nc1ncnc2c1ncn2[C@@H]1O[C@H](CO)[C@H](O)C1O (stereo partly drawn),–,0.045 h (inactive),-1% (inactive),0.9 (inactive),1 (inactive),1.47,11100,11100,inactive,2.61 (active),3.25 (inactive),–,–
Oc1ccccc1O,–,-0.735 h (inactive),-1% (inactive),1 (inactive),1.03 (inactive),1.8,7780,7580,inactive,-1.42 (inactive),–,–,–
CCCCCCC/C=C\CCCCCCCCC(=O)O,–,0.02 h (inactive),-4% (inactive),0.9 (inactive),1.08 (inactive),0.494,10900,10100,inactive,0.87 (inactive),–,–,–
COc1ccccc1CN[C@@H]1CCCN[C@@H]1c1ccccc1,–,–,–,–,0.967 (inactive),1.32,9540,9860,inactive,-0.42 (inactive),–,–,–
NC1C=CC=C(C(=O)O)C1 (stereo not drawn),–,0.115 h (inactive),0% (inactive),1 (inactive),1.08 (inactive),2.16,9940,9200,inactive,0.355 (inactive),–,–,–
NC1(C(=O)O)CCCCC1,–,-0.115 h (inactive),-2% (inactive),1 (inactive),0.983 (inactive),2.37,10700,10900,inactive,0.63 (inactive),–,–,–
CNCCNS(=O)(=O)c1cccc2cnccc12,–,0.23 h (inactive),-6% (inactive),0.9 (inactive),1.05 (inactive),1.37,10700,10200,inactive,-0.89 (inactive),194 (active),51% (inactive),111
C[N+](C)(C)CC=O,–,-0.2 h (inactive),-5% (inactive),0.9 (inactive),1 (inactive),1.36,10200,10200,inactive,0.245 (inactive),–,–,–
O=c1[nH]ccc2c(O)cccc12,–,0.03 h (inactive),-3% (inactive),0.9 (inactive),1.09 (inactive),1.24,10100,9200,inactive,0.02 (inactive),–,–,–

# — PubChem BioAssay
